Among all 5,500 compounds or so, about 2,000 (36%) were called active. Not shown: some 18% with an inconclusive outcome. This is one part of the list. A number with no mark means an inactive call. No stated cut-off is given here; in the data, active means normalized growth mostly below about 0.91 (no sharp cut-off); inconclusive means no clear call, values can overlap the other calls; inactive means mostly above about 0.92.
Experiment: chemical genetic growth profiling, strain panel (AID 1159580);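 further: tested at 20 µM; growth read once vehicle control cultures reached saturation at 30 °C; 1 = growth at the plate median or of vehicle wells; lower values mean less growth of the strain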
Details: S. cerevisiae deletion strains, growth OD

CC(C)(OC(=O)c1ccccc1)[C@@H]1Cc2cc3ccc(=O)oc3cc2O1
normalized growth (locus YBR021W, strain FUR4, active compounds read low): 0.939 | normalized growth (locus YBR229C, strain ROT2, active compounds read low): 0.986 | normalized growth (locus YCL029C, strain bik1, active compounds read low): 1.01 | normalized growth (locus YDL035C, strain GPR1, active compounds read low): 0.927 | normalized growth (locus YDL074C, strain BRE1, active compounds read low): 0.95 | normalized growth (locus YDL101C, strain DUN1, active compounds read low): 0.975 | normalized growth (locus YDL185W, strain tfp1, active compounds read low): 0.956 | normalized growth (locus YDL192W, strain arf1, active compounds read low): 0.982 | normalized growth (locus YDR101C, strain arx1, active compounds read low): 0.975 | normalized growth (locus YDR150W, strain NUM1, active compounds read low): 0.989 | normalized growth (locus YDR162C, strain NBP2, active compounds read low): 0.834 (active) | normalized growth (locus YDR318W, strain mcm21, active compounds read low): 0.954 | normalized growth (locus YDR388W, active compounds read low): 0.994 | normalized growth (locus YDR502C, strain sam2, active compounds read low): 0.956 | normalized growth (locus YEL061C, strain CIN8, active compounds read low): 0.992 | normalized growth (locus YER110C, active compounds read low): 0.973 | normalized growth (locus YER155C, strain BEM2, active compounds read low): 0.999 | normalized growth (locus YER167W, strain BCK2, active compounds read low): 0.991 | normalized growth (locus YGL078C, strain dbp3, active compounds read low): 0.957 | normalized growth (locus YGL086W, strain mad1, active compounds read low): 0.987 | normalized growth (locus YGL248W, strain PDE1, active compounds read low): 0.94 | normalized growth (locus YGR078C, strain PAC10, active compounds read low): 0.945 | normalized growth (locus YGR135W, strain pre9, active compounds read low): 0.951 | normalized growth (locus YGR229C, strain SMI1, active compounds read low): 0.885 | normalized growth (locus YGR252W, strain gcn5, active compounds read low): 0.805 | normalized growth (locus YHR030C, strain SLT2, active compounds read low): 0.989 | normalized growth (locus YHR079C, strain IRE1 (second series), active compounds read low): 1 | normalized growth (locus YHR094C, strain hxt1, active compounds read low): 1 | normalized growth (locus YHR129C, strain ARP1, active compounds read low): 0.989 | normalized growth (locus YHR200W, strain rpn10, active compounds read low): 0.976 | normalized growth (locus YIL066C, strain RNR3, active compounds read low): 0.927 | normalized growth (locus YIL073C, strain SPO22, active compounds read low): 0.945 | normalized growth (locus YIL125W, strain kgd1, active compounds read low): 1 | normalized growth (locus YIR030C, strain dcg1, active compounds read low): 0.988 | normalized growth (locus YJL095W, strain BCK1, active compounds read low): 0.89 | normalized growth (locus YJL134W, strain LCB3, active compounds read low): 0.989 | normalized growth (locus YJL168C, strain set2, active compounds read low): 0.983 | normalized growth (locus YJL187C, strain SWE1 (second series), active compounds read low): 0.958 | normalized growth (locus YJR043C, strain POL32, active compounds read low): 0.978 | normalized growth (locus YJR075W, strain HOC1, active compounds read low): 0.976 | normalized growth (locus YKL009W, strain mrt4, active compounds read low): 0.958 | normalized growth (locus YKL068W, active compounds read low): 0.992 | normalized growth (locus YKL085W, strain MDH1 (second series), active compounds read low): 1 | normalized growth (locus YKL085W, strain MDH1, active compounds read low): 1 | normalized growth (locus YKR001C, strain vps1, active compounds read low): 0.997 | normalized growth (locus YLR039C, strain RIC1, active compounds read low): 1.05 | normalized growth (locus YLR058C, strain SHM2, active compounds read low): 0.975 | normalized growth (locus YLR102C, strain apc9, active compounds read low): 0.984 | normalized growth (locus YLR262C, strain YPT6, active compounds read low): 1.02 | normalized growth (locus YLR268W, strain sec22, active compounds read low): 0.977 | normalized growth (locus YLR330W, strain CHS5, active compounds read low): 0.976 | normalized growth (locus YLR342W, strain FKS1 (second series), active compounds read low): 1.01 | normalized growth (locus YLR371W, strain rom2, active compounds read low): 0.994 | normalized growth (locus YLR418C, strain cdc73, active compounds read low): 0.828 (active) | normalized growth (locus YML016C, strain PPZ1, active compounds read low): 0.982 | normalized growth (locus YML032C, strain rad52, active compounds read low): 0.97 | normalized growth (locus YML124C, strain tub3, active compounds read low): 0.974 | normalized growth (locus YMR078C, strain ctf18, active compounds read low): 0.976 | normalized growth (locus YMR223W, strain ubp8, active compounds read low): 0.945 | normalized growth (locus YMR307W, strain GAS1, active compounds read low): 0.895 | normalized growth (locus YNL067W, strain RPL9B, active compounds read low): 0.96 | normalized growth (locus YNL128W, strain TEP1, active compounds read low): 0.981 | normalized growth (locus YNL233W, strain BNI4, active compounds read low): 0.968 | normalized growth (locus YNL250W, strain rad50, active compounds read low): 0.991 | normalized growth (locus YNL271C, strain bni1, active compounds read low): 0.938 | normalized growth (locus YNL298W, strain CLA4, active compounds read low): 0.942 | normalized growth (locus YNL307C, strain MCK1, active compounds read low): 0.975 | normalized growth (locus YNL322C, strain KRE1, active compounds read low): 0.984 | normalized growth (locus YNR052C, strain pop2, active compounds read low): 0.983 | normalized growth (locus YOL006C, strain TOP1, active compounds read low): 0.761 | normalized growth (locus YOL012C, strain htz1): 1.01 | normalized growth (locus YOL147C, strain pex11, active compounds read low): 0.986 | normalized growth (locus YOR061W, strain CKA2, active compounds read low): 0.976 | normalized growth (locus YOR069W, strain VPS5, active compounds read low): 0.983 | normalized growth (locus YOR136W, strain idh2, active compounds read low): 0.987 | normalized growth (locus YOR144C, strain elg1, active compounds read low): 0.973 | normalized growth (locus YOR184W, strain ser1, active compounds read low): 0.861 (active) | normalized growth (locus YOR316C, strain cot1, active compounds read low): 0.976 | normalized growth (locus YPL241C, strain CIN2, active compounds read low): 0.982 | normalized growth (locus YPR119W, strain clb2, active compounds read low): 0.993 | normalized growth (locus YPR141C, strain kar3, active compounds read low): 0.995 | normalized growth (locus YPR163C, strain tif3, active compounds read low): 0.973 | normalized growth (locus YPR167C, strain met16, active compounds read low): 0.98 | normalized growth (strain wtn01, active compounds read low): 0.986
